PubChem BioAssay (NCI)
Compounds without any hit were thinned out: in the full panel of roughly 79,000, 15% have a hit. A number with no mark means an inactive call. Active and inactive are the calls of the source. Cut-off read from the data, not from the text of the source: active = growth inhibition above about 70%; inactive = the rest.

Tests used:
[1] = NCI Yeast Anticancer Drug Screen. Data for the rad50 strain (AID 155);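 note: 0% = growth of vehicle-only cultures of the same strain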; settings: S. cerevisiae rad50 strain growth inhibition; at 50.0 µM; active compounds read high
How it was run: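 Compounds were tested on a yeast strain with an engineered DNA damage repair alteration; the reported value is growth inhibition normalised to vehicle treatment.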

[2] = NCI Yeast Anticancer Drug Screen. Data for the mec2-1 strain (AID 157); settings: S. cerevisiae mec2-1 strain, at 50.0 µM, active compounds read high
How it was run: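 Test agents were screened against the mec2-1 yeast strain, with defined DNA repair or cell cycle alteration. Growth was scored as inhibition against vehicle-only controls.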

[3] = NCI Yeast Anticancer Drug Screen. Data for the sgs1 mgt1 strain (AID 161);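 note: 0% = growth of cultures given vehicle only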; settings: S. cerevisiae sgs1 mgt1 strain, at 50.0 µM, active compounds read high
How it was run: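 Inhibition of yeast growth, normalised to vehicle-treated controls, is reported for a strain bearing genetic alterations in DNA damage repair.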

[4] = NCI Yeast Anticancer Drug Screen. Data for the cln2 rad14 strain (AID 165);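 note: 0% = growth equal to vehicle treated cultures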; settings: S. cerevisiae cln2 rad14 strain, at 50.0 µM, active compounds read high
How it was run: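 Growth of compound-exposed yeast (cln2 rad14 genotype) measured and expressed as inhibition relative to vehicle.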

[5] = NCI Yeast Anticancer Drug Screen. Data for the bub3 strain (AID 167); settings: S. cerevisiae bub3 mutant strain, at 50.0 µM, active compounds read high
How it was run: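 Growth of a checkpoint-deficient yeast mutant is measured after compound exposure. Values represent inhibition relative to vehicle.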

[6] = NCI Yeast Anticancer Drug Screen. Data for the mlh1 rad18 strain (AID 175); settings: S. cerevisiae mlh1 rad18 strain growth inhibition; at 50.0 µM; active compounds read high
How it was run: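 In this whole-cell yeast screen, a strain with altered DNA damage repair is challenged with compound, and its growth is measured against matched vehicle-treated controls.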

With `CCOC(=O)COc1cc2c(cc1C(C)c1ccc(OCc3ccccc3)c(OC)c1)OCO2` (stereo unspecified) the growth inhibition [1] was -0.95%, the growth inhibition [2] was -7.55% and the growth inhibition [3] was -9.7%. The growth inhibition [4] was 10.6%, the growth inhibition [5] was -7.4% and the growth inhibition [6] was -6.3%.

`CSc1ccc(NC(=O)c2ccc(C(=O)Nc3ccc(SC)cc3)cc2)cc1` gave a growth inhibition [1] of -17.5%, a growth inhibition [2] of -10.7% and a growth inhibition [3] of -12.6%. The growth inhibition [4] was -14.9%, the growth inhibition [5] was -1.95% and the growth inhibition [6] was -26.7%.

For `CNS(=O)(=O)c1ccc(Cl)cc1`, the growth inhibition [1] was 29.9%, the growth inhibition [2] was 11.7% and the growth inhibition [3] was 13.9%. It also gave a growth inhibition [4] of 13.3%, a growth inhibition [5] of 5.9% and a growth inhibition [6] of 20.1%.

`Cc1nn(-c2ccc([N+](=O)[O-])cc2)c2c1C(C)(C)C(C#N)=C(N)O2` gave a growth inhibition [1] of -9.9%, a growth inhibition [2] of -6.7% and a growth inhibition [3] of -3.5%. It also gave a growth inhibition [4] of -3.55%, a growth inhibition [5] of 0.65% and a growth inhibition [6] of 6.95%.

For `COc1cccc2c1CC/C(=C\c1ccccn1)C2=O`, the growth inhibition [1] was 98.5% (active), the growth inhibition [2] was 99.1% (active) and the growth inhibition [3] was 98.9% (active). For the same compound, the growth inhibition [4] was 97.8% (active), the growth inhibition [5] was 98.8% (active) and the growth inhibition [6] was 99.2% (active).

Work on `COc1ccc(CC(N)C(N)=O)cc1` (stereo unspecified) yielded a growth inhibition [1] of -6.25%, a growth inhibition [2] of -0.65% and a growth inhibition [3] of -4%. It also gave a growth inhibition [4] of -12%, a growth inhibition [5] of -0.3% and a growth inhibition [6] of 6.5%.

Work on `O=S(=O)(O)C1CC2C(c3ccccc31)N1ON2O1` (stereo unspecified) yielded a growth inhibition [1] of 54.8%, a growth inhibition [2] of -2.05% and a growth inhibition [3] of 10.3%. For the same compound, the growth inhibition [4] was 3.75%, the growth inhibition [5] was -14.7% and the growth inhibition [6] was -0.95%.

Work on `O=C1CC2C(O)OC(O)C(C1)N2C(=O)OCC(Cl)(Cl)Cl` (stereo unspecified) yielded a growth inhibition [1] of 10.8%, a growth inhibition [2] of -15.9% and a growth inhibition [3] of -8.55%. For the same compound, the growth inhibition [4] was 12.6%, the growth inhibition [5] was -17.4% and the growth inhibition [6] was -6.6%.

`CC(C)C(=O)/C=C/c1ccc(Cl)c(Cl)c1` gave a growth inhibition [1] of 41.2%, a growth inhibition [2] of 28.2% and a growth inhibition [3] of 26.4%. It also gave a growth inhibition [4] of -1.85%, a growth inhibition [5] of 18.9% and a growth inhibition [6] of 26.8%.

With `O=C1CCCC/C1=C/c1ccccc1` the growth inhibition [1] was 6%, the growth inhibition [2] was 18.9% and the growth inhibition [3] was -3.3%. The growth inhibition [4] was -19.1%, the growth inhibition [5] was -11.9% and the growth inhibition [6] was 8.05%.

In the case of `Cc1cc(Cl)c(Cl)cc1Cl`, the growth inhibition [1] is reported as 13%, the growth inhibition [2] is reported as 5.7% and the growth inhibition [3] is reported as -6.5%. For the same compound, the growth inhibition [4] was -4%, the growth inhibition [5] was -6.35% and the growth inhibition [6] was 2.3%.

For `CC1C2CC(CC2O)C1(C)C` (stereo unspecified), the growth inhibition [1] was 11.3%, the growth inhibition [2] was 16.6% and the growth inhibition [3] was 18.1%. For the same compound, the growth inhibition [4] was 24.4%, the growth inhibition [5] was 6.3% and the growth inhibition [6] was 15.9%.

In the case of `COC(=O)c1ccccc1C1CN=NC12Cc1c(C)cccc1C2=O` (stereo unspecified), the growth inhibition [1] is reported as -2.25%, the growth inhibition [2] is reported as 6% and the growth inhibition [3] is reported as -5%. The growth inhibition [4] was -7.1%, the growth inhibition [5] was 13.8% and the growth inhibition [6] was -13.7%.

With `NC(=S)N/N=C1\C(=O)NC(=O)C1c1ccccc1` (stereo unspecified) the growth inhibition [1] was 4.75%, the growth inhibition [2] was 1.4% and the growth inhibition [3] was 3.45%. It also gave a growth inhibition [4] of 0.45%, a growth inhibition [5] of 15.6% and a growth inhibition [6] of 6.95%.

With `COc1ccc(C2Cc3cc(OC)c(OC)cc3C(c3ccccc3)N2)cc1OC` (stereo unspecified) the growth inhibition [1] was 8.7%, the growth inhibition [2] was 18.7% and the growth inhibition [3] was 16.7%. For the same compound, the growth inhibition [4] was 12.5%, the growth inhibition [5] was -1.25% and the growth inhibition [6] was 30.5%.

Compound `CSc1ncc(CO)c(Nc2ccc(F)cc2)n1` has a growth inhibition [1] of -12.7%, a growth inhibition [2] of 8.7% and a growth inhibition [3] of -16.4%. The growth inhibition [4] was -20%, the growth inhibition [5] was -14.9% and the growth inhibition [6] was -23.4%.

`CC(C)COC(=O)c1ccc(C(C)C)cc1` showed a growth inhibition [1] of 9.35%, a growth inhibition [2] of 8.8% and a growth inhibition [3] of 4.6%. It also gave a growth inhibition [4] of -9.8%, a growth inhibition [5] of 5.1% and a growth inhibition [6] of 4.45%.

`O=S1(=O)CS/C(=N/C(=S)N(Cc2ccccc2)Cc2ccccc2)N1c1ccccc1` gave a growth inhibition [1] of 43%, a growth inhibition [2] of 14% and a growth inhibition [3] of 35.1%. It also gave a growth inhibition [4] of 24.8%, a growth inhibition [5] of -3.85% and a growth inhibition [6] of 29.6%.

`O=S(=O)(O)c1cccc2cccc(Nc3ccccc3)c12` gave a growth inhibition [1] of -0.5%, a growth inhibition [2] of 0.35% and a growth inhibition [3] of 8.85%. It also gave a growth inhibition [4] of -33.1%, a growth inhibition [5] of -14.8% and a growth inhibition [6] of 25.4%.

With `O=C(O)/C=C/c1ccccc1Br` the growth inhibition [1] was 20.8%, the growth inhibition [2] was 3.5% and the growth inhibition [3] was 12.7%. For the same compound, the growth inhibition [4] was 8.3%, the growth inhibition [5] was -8.7% and the growth inhibition [6] was -17.4%.

In the case of `COc1ccc2c(c1OC)C(=O)O[C@@H]2[C@H]1c2c(cc3c(c2OC)OCO3)CCN1C`, the growth inhibition [1] is reported as 5.7%, the growth inhibition [2] is reported as -28.9% and the growth inhibition [3] is reported as -27.8%. For the same compound, the growth inhibition [4] was 6.75%, the growth inhibition [5] was -7.35% and the growth inhibition [6] was 11.3%.
